This is an account of results in PubChem BioAssay (NCI).

This is part of a sample that, as a whole, favours compounds with a hit. Of some 83,000 tested, about 20% had one in any assay.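 The test compound was applied at a single concentration to cells in 96-well plates for 48 hours, and percent growth was recorded.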 The source made the active and inactive calls.

This experiment has as its system LOX IMVI melanoma. Nature of the experiment: NCI-60 one-dose screen, 48 h (100 = growth as untreated, 0 = no growth, -100 = all killed). The settings on record: 10 µM unless noted. The method, then:
Growth inhibition of the LOX IMVI human tumor cell line is measured as a screen for anti-cancer activity. Cells are grown in 96 well plates and exposed to the test compound for 48 hours. Compounds are tested at a single concentration, which is 10^-5 M for most compounds. The reported endpoint is percent growth (GI% or GIPRCNT), where numbers from 0 - 100% represent growth inhibition, and numbers from -100% - 0 represent cell death. For example, a value of 40 represents 60% growth inhibition. A value of 0 means no net growth occurred over the course of the experiment. A value of -40 indicates 40% of cells at the beginning of the experiment died by the end of the experiment. A value of -100 means all cells are dead at the end of the experiment.
NCI-60 Human Tumor Cell Lines Screen was performed using the standard one-dose NCI protocol, which is described in more detail at https://dtp.cancer.gov/discovery_development/nci-60/default.htm.
Compounds with GIPRCNT values below 10 were considered active. Activity score was based on GIPRCNT using the following formula: […]
Score is 0 for GIPRCNT values of 100 or above, 50 for GIPRCNT values of 0, and 100 for GIPRCNT values of -100.
Regarding `Cc1nc2ccccc2c(/C=C/c2ccc(Cl)cc2)c1C(=O)/C=C/c1ccc(F)cc1`, the growth is -90.3% (active). The figure for `COc1ccc(C2CC(c3cccc(OC)c3)=NN2C(=O)c2cc(OC)c(OC)c(OC)c2)cc1` (stereo not given) is 35.5% (inactive); for `N/C(=N/N=C/c1ccccc1)N/N=C\c1ccccc1` it is 62.1% (inactive); for `C[n+]1cc2cc(C(N)=O)[nH]c3c(=N)c(Cl)c(N)c1c23` it is 64.2% (inactive). The figure for `CC(=O)N1N=C(c2ccc(Nc3nc(Nc4ccc(F)cc4)nc(Nc4ccc(F)cc4)n3)cc2)CC1c1cccc([N+](=O)[O-])c1` (stereo not given) is 87.9% (inactive). Then `Nc1cc2c3c(cccc3c1)C(=O)N(CCN1CCCC1)C2=O`, with 11.9% (inactive); and `C[C@H]1[C@H]2[C@H]3CC[C@@H]4[C@@]5(C)C/C(=C/c6ccco6)C(=O)C(C)(C)[C@@H]5CC[C@@]4(C)[C@]3(C)CC[C@]23CO[C@]1(C)[C@@H](C(=O)/C=C\c1ccco1)C3`, with 93.6% (inactive); and `CC(CCc1ccc(Cl)c(Cl)c1)NCc1ccc(C(C)(C)C)cc1` (stereo not given), with 79.8% (inactive). Consider `COc1ccc(-c2nc(SCC(=O)Nc3nc(-c4ccccc4)cs3)[nH]c(=O)c2C#N)cc1`, for which the growth was 92.9% (inactive).

For the compound `CNS(=O)(=O)c1n[nH]nc1-c1cc(C(C)(C)C)c(O)c(C(C)(C)C)c1`, the growth was 101% (inactive). The figure for `O=C(Nc1ccc(Cl)cc1)Nc1ccc(Cl)c(C(F)(F)F)c1` is 3.49% (active). On to `Cc1ccc(Cl)c(NS(=O)(=O)c2ccc(-c3cnc(C4CC4)o3)cc2)c1`, for which the growth was 33% (inactive).

For the compound `CCCCCCCOc1c(OC)cc(C2CC(=O)Nc3c2c(C)nn3-c2nc3ccccc3[nH]2)cc1OC` (stereo not given), the growth is -89.2% (active). The figure for `COc1ccc(/C=N\NC(=O)c2cc(-c3ccc(Br)cc3)n(-c3ccc(S(N)(=O)=O)cc3)n2)cc1` is 45.4% (inactive); for `CC/C=C\C[C@H](O)C/C=C1/C(=O)C=C[C@@H]1C/C=C\CCCC(=O)OC` it is -76.9% (active). Then `CC(=O)[C@@H]1CC[C@]2(COS(=O)(=O)c3ccc(C)cc3)CC[C@]3(C)[C@H](CC[C@@H]4[C@@]5(C)CCCNC(C)(C)[C@@H]5CC[C@]43C)[C@@H]12`, with 14% (inactive); and `COc1ccc(-c2[nH]c(=S)n(C(CC3(C)NCC(=O)N3n3c(-c4ccccc4)cc(C)nc3=S)c3ccc(OC)cc3)c(=O)c2Br)cc1` (stereo not given), with 41.3% (inactive); and `C=C(C)[C@@H]1CC=C2c3sc(-c4ccc(C)cc4)nc3C[C@@H](C)[C@]2(C)C1`, with 95.3% (inactive). The figure for `O=C(CCc1nnc(CN(c2ccccc2)c2ccccc2)o1)c1nc2ccccc2[nH]1` is 80.3% (inactive). `O=C(Nc1cccc(Oc2nnc(Cl)c3ccccc23)c1)Nc1ccc(Cl)c(C(F)(F)F)c1`: the growth was -93.2% (active). Then `Cc1ccc2c(c1)Sc1c(ccc3ccccc13)N2`, with 45.6% (inactive); and `NS(=O)(=O)c1cnccc1Oc1cccc2cccnc12`, with 96% (inactive); and `CC(C)C(=O)Nc1n[nH]c2cc(-c3cccc(NS(=O)(=O)C4CC4)c3)ccc12`, with 64.6% (inactive).

In the case of `O=C(Nc1cccc2c(O)c(N=Nc3ccc(S(=O)(=O)Nc4nccs4)cc3)cc(N=Nc3ccc(S(=O)(=O)Nc4nccs4)cc3)c12)C(Cl)Cl`, the growth was 66.7% (inactive).

On to `Oc1ccc(CN2CCC(N3CCOCC3)CC2)c2cccnc12`, for which the growth is 15.2% (inactive). Consider `COc1ccc2[nH]c(O)c(C(=Nc3ccc(N(C)C(=O)CN4CCN(C)CC4)cc3)c3ccccc3)c2c1`, for which the growth is 9.09% (active).

As to `CC(C)(C)C(CCc1ccc(Cl)cc1)N1CCN(C2CCCCC2)CC1` (stereo not given), the growth was -20.3% (active). As to `COc1cc2c(cc1-c1c(C)noc1C)ncc1nc(C3CCCCC3)n(C3CCC(OC(F)F)CC3)c12` (stereo not given), the growth is 17.8% (inactive). The figure for `CCOC(=O)c1c2c(n3ccc(NC(=O)OC(C)(C)C)cc13)C(=O)c1ncccc1C2=O` is -68.8% (active). Then `N#C/C(=C\c1ccc(-c2ccccc2F)o1)c1nc(-c2ccco2)cs1`, with 93.7% (inactive).

As to `CC1(C)CC[C@]2(C(=O)N3CCOCC3)CC[C@]3(C)C(=CC[C@@H]4[C@@]5(C)CC[C@H](OC(=O)c6cccnc6)C(C)(C)[C@@H]5CC[C@]43C)[C@@H]2C1`, the growth is 28% (inactive). Take `c1ccc(Nc2nc(-c3ccccn3)cs2)nc1`: the growth was 1.84% (active). Regarding `CCOc1c(C#N)nnc2c(C#N)c(NC(=O)c3ccccc3)nn12`, the growth is 95.5% (inactive). Then `OC(c1cccc(-n2ccc(C(F)(F)F)n2)c1)c1cnccc1NC1CCCCCC1` (stereo not given), with -91.4% (active); and `O=C(COc1ccc(/C=C2\Oc3ccccc3C2=O)cc1)c1ccc(Cl)cc1`, with 95.8% (inactive). Regarding `COc1ccc(-c2csc(C3=C(O)CN(C(C)C)C3=N)n2)cc1OC`, the growth was 94.1% (inactive). The figure for `Cc1ccc(S(=O)(=O)n2cc(CNc3ccc(N4CCOCC4=O)cc3)c3ccccc32)cc1` is 87.2% (inactive); for `Cc1ccc(C(=O)C2=C(O)C(=O)N(Cc3cccnc3)C2c2ccccc2F)o1` (stereo not given) it is 80.8% (inactive); for `Cc1ccc2nc(NC(=O)CSc3nc(-c4ccccc4)c(C#N)c(=O)n3Cc3ccccc3)sc2c1` it is 83.1% (inactive). Then `CS(=O)(=O)c1ccc(Nc2nc(N[C@H]3CCCC[C@H]3N)nc3cc[nH]c(=O)c23)cc1`, with -10.7% (active).
